# PubChem BioAssay AID1159580 (chemical genetic matrix, 2015)
# Among all 5,500 compounds or so, about 2,000 (36%) were called active. Not shown: some 18% with an inconclusive outcome. Some of the results follow. Values without a mark were called inactive. No stated cut-off is given here; in the data, active means normalized growth mostly below about 0.91 (no sharp cut-off); inconclusive means no clear call, values can overlap the other calls; inactive means mostly above about 0.92.
# Test: chemical genetic growth profiling, strain panel (AID 1159580);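 further: tested at 20 µM; growth read once vehicle control cultures reached saturation at 30 °C; 1 = growth at the plate median or of vehicle wells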
# Details: S. cerevisiae deletion strains, growth OD
smiles,measurement,setting,value
O=c1cc(CSc2ccc(Cl)cc2)c2ccc(O)cc2o1,normalized growth,"locus YAR019C, strain CDC15, stronger effect = lower value",0.937
same,normalized growth,"locus YBL105C, strain PKC1, stronger effect = lower value",0.963
same,normalized growth,"locus YBR135W, strain CKS1, stronger effect = lower value",0.944
same,normalized growth,"locus YBR136W, strain MEC1, stronger effect = lower value",0.949
same,normalized growth,"locus YBR160W, strain CDC28, stronger effect = lower value",0.96
same,normalized growth,"locus YDL017W, strain CDC7, stronger effect = lower value",0.964
same,normalized growth,"locus YDL028C, strain MPS1, stronger effect = lower value",0.956
same,normalized growth,"locus YDL101C, strain DUN1, stronger effect = lower value",0.974
same,normalized growth,"locus YDL108W, strain KIN28, stronger effect = lower value",0.955
same,normalized growth,"locus YDL132W, strain cdc53, stronger effect = lower value",0.944
same,normalized growth,"locus YDL214C, strain PRR2, stronger effect = lower value",0.738
same,normalized growth,"locus YDR052C, strain DBF4, stronger effect = lower value",0.962
same,normalized growth,"locus YDR054C, strain cdc34, stronger effect = lower value",0.937
same,normalized growth,"locus YDR226W, strain ADK1, stronger effect = lower value",0.959
same,normalized growth,"locus YDR477W, strain SNF1, stronger effect = lower value",0.674 (active)
same,normalized growth,"locus YER123W, strain YCK3, stronger effect = lower value",0.565 (active)
same,normalized growth,"locus YER133W, strain GLC7, stronger effect = lower value",0.572 (active)
same,normalized growth,"locus YFL009W, strain cdc4, stronger effect = lower value",0.935
same,normalized growth,"locus YFL029C, strain CAK1, stronger effect = lower value",0.943
same,normalized growth,"locus YFR003C, strain YPI1, stronger effect = lower value",0.959
same,normalized growth,"locus YFR019W, strain FAB1, stronger effect = lower value",0.826
same,normalized growth,"locus YFR028C, strain CDC14, stronger effect = lower value",0.954
same,normalized growth,"locus YGR040W, strain KSS1, stronger effect = lower value",0.631 (active)
same,normalized growth,"locus YGR052W, strain FMP48, stronger effect = lower value",0.436 (active)
same,normalized growth,"locus YGR092W, strain DBF2, stronger effect = lower value",0.63
same,normalized growth,"locus YHR030C, strain SLT2, stronger effect = lower value",0.452 (active)
same,normalized growth,"locus YHR079C, strain IRE1, stronger effect = lower value",0.405 (active)
same,normalized growth,"locus YHR082C, strain KSP1, stronger effect = lower value",0.472 (active)
same,normalized growth,"locus YHR205W, strain SCH9, stronger effect = lower value",0.759
same,normalized growth,"locus YIL147C, strain SLN1, stronger effect = lower value",0.95
same,normalized growth,"locus YJL095W, strain BCK1, stronger effect = lower value",0.432 (active)
same,normalized growth,"locus YJL128C, strain PBS2, stronger effect = lower value",0.92
same,normalized growth,"locus YJL157C, strain FAR1, stronger effect = lower value",0.737
same,normalized growth,"locus YJR016C, strain ILV3, stronger effect = lower value",0.945
same,normalized growth,"locus YJR066W, strain TOR1 (second series), stronger effect = lower value",0.738
same,normalized growth,"locus YJR066W, strain TOR1, stronger effect = lower value",0.534
same,normalized growth,"locus YKL048C, strain ELM1, stronger effect = lower value",0.656 (active)
same,normalized growth,"locus YKL067W, strain YNK1, stronger effect = lower value",0.732 (active)
same,normalized growth,"locus YKL101W, strain HSL1, stronger effect = lower value",0.682 (active)
same,normalized growth,"locus YKL193C, strain SDS22, stronger effect = lower value",0.947
same,normalized growth,"locus YKL203C, strain TOR2, stronger effect = lower value",0.66 (active)
same,normalized growth,"locus YLR113W, strain HOG1, stronger effect = lower value",0.265 (active)
same,normalized growth,"locus YLR133W, strain CKI1, stronger effect = lower value",0.747
same,normalized growth,"locus YLR403W, strain SFP1, stronger effect = lower value",0.639 (active)
same,normalized growth,"locus YML070W, strain DAK1, stronger effect = lower value",0.666 (active)
same,normalized growth,"locus YMR001C, strain CDC5, stronger effect = lower value",0.944
same,normalized growth,"locus YMR205C, strain PFK2 (second series), stronger effect = lower value",0.748
same,normalized growth,"locus YMR277W, strain FCP1, stronger effect = lower value",0.928
same,normalized growth,"locus YNL006W, strain LST8, stronger effect = lower value",0.958
same,normalized growth,"locus YNL020C, strain ARK1, stronger effect = lower value",0.719
same,normalized growth,"locus YNL161W, strain CBK1, stronger effect = lower value",0.947
same,normalized growth,"locus YNL183C, strain NPR1, stronger effect = lower value",0.434 (active)
same,normalized growth,"locus YNL207W, strain RIO2, stronger effect = lower value",0.946
same,normalized growth,"locus YNL222W, strain SSU72, stronger effect = lower value",0.944
same,normalized growth,"locus YNL307C, strain MCK1 (second series), stronger effect = lower value",0.686
same,normalized growth,"locus YOL078W, strain AVO1, stronger effect = lower value",0.939
same,normalized growth,"locus YOL136C, strain PFK27, stronger effect = lower value",0.748
same,normalized growth,"locus YOR061W, strain CKA2, stronger effect = lower value",0.712
same,normalized growth,"locus YOR119C, strain RIO1, stronger effect = lower value",0.654 (active)
same,normalized growth,"locus YOR231W, strain MKK1, stronger effect = lower value",0.444 (active)
same,normalized growth,"locus YOR329C, strain SCD5, stronger effect = lower value",0.955
same,normalized growth,"locus YPL031C, strain PHO85, stronger effect = lower value",0.497 (active)
same,normalized growth,"locus YPL153C, strain RAD53, stronger effect = lower value",0.442 (active)
same,normalized growth,"locus YPL204W, strain HRR25, stronger effect = lower value",0.574 (active)
same,normalized growth,"locus YPL209C, strain IPL1, stronger effect = lower value",0.955
same,normalized growth,"locus YPL256C, strain CLN2, stronger effect = lower value",0.41 (active)
same,normalized growth,"locus YPR025C, strain CCL1, stronger effect = lower value",0.952
same,normalized growth,"locus YPR106W, strain ISR1, stronger effect = lower value",0.952
same,normalized growth,"locus YPR111W, strain DBF20, stronger effect = lower value",0.951
same,normalized growth,"strain NNK1, stronger effect = lower value",0.948
same,normalized growth,"strain TSCII, stronger effect = lower value",0.934
